Test results from ChEMBL document CHEMBL2218924, “A broad activity screen in support of a chemogenomic map for kinase signalling research and drug discovery” (Biochem J, 2013).

Each compound was assayed against T1, Serine/threonine-protein kinase Sgk3 (Homo sapiens) (UniProt Q96BR1). Details: at 1 µM.
T1 sequence (whole entry): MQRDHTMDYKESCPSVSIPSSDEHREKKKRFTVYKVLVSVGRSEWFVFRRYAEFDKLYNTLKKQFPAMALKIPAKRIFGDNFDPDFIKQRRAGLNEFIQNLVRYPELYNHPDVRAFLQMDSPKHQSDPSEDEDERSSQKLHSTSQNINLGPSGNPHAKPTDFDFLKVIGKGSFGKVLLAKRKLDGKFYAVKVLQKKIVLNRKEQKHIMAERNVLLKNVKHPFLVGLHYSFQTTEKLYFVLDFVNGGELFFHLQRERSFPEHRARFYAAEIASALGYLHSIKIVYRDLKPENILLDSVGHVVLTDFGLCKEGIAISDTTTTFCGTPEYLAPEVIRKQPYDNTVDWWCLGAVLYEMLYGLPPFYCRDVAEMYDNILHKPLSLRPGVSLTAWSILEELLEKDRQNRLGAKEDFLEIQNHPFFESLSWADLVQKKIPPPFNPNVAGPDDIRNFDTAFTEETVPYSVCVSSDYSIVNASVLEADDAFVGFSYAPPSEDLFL

| Compound | residual activity [%] |
| --- | --- |
| O=C(O)c1ccc2c3c1cccc3c(=O)n1c3ccccc3nc21 | 105 |
| C[C@@H](N)[C@H]1CC[C@H](C(=O)Nc2ccncc2)CC1 | 101 |
| Cc1cc2ncc(-c3ccccc3)nc2cc1C | 108 |
| Cc1nc(-c2ccccc2)c(-c2ccncc2)o1 | 108 |
| COc1cc2ncnc(Nc3ccc(O)c(Br)c3)c2cc1OC | 99 |
| CC(C)[C@H](CO)Nc1nc(Nc2cc(N)cc(Cl)c2)c2ncn(C(C)C)c2n1 | 98 |
| CCN(CC)CCCCN1c2ccccc2Oc2ccc(Cl)cc21 | 107 |
| Nc1n[nH]c2nnc(-c3c(-c4ccccc4)nn4ccccc34)cc12 | 106 |
| N/C(=N\[N+](=O)[O-])N/N=C\c1ccc(-c2cccc([N+](=O)[O-])c2)o1 | 127 |
| COc1ccc2c(c1)c(C1=C(c3c[nH]c4ccccc34)C(=O)NC1=O)cn2CCCN(C)C | 96 |
| CC(C)n1cnc2/c(=N/c3cccc(Cl)c3)nc(NCCO)[nH]c21 | 107 |
| O=C1NC(=O)c2c1c1c3ccccc3[nH]c1n1cncc21 | 87 |
| O=c1c2ccccc2[nH]c(=S)n1CCN1CCC(=C(c2ccc(F)cc2)c2ccc(F)cc2)CC1 | 118 |
| CCOc1cc2ncnc(Nc3cccc(Br)c3)c2cc1OCC | 108 |
| NC(=O)c1ccc2[nH]c(-c3ccc(Oc4ccc(Cl)cc4)cc3)nc2c1 | 107 |
| O=[N+]([O-])c1ccc(-c2nc(-c3ccc(F)cc3)c(-c3ccncc3)[nH]2)cc1 | 111 |
| O=c1cc(-c2cccc3c2Sc2ccccc2S3)oc(N2CCOCC2)c1 | 101 |
| O=C1Nc2cc(Br)ccc2/C1=C1/Nc2ccccc2/C1=N\O | 86 |
